# Target: T1, GST-Nv-NF-kB (Ser allele) (Nematostella vectensis, UniProt A7UNT2 2-411)
# T1 sequence: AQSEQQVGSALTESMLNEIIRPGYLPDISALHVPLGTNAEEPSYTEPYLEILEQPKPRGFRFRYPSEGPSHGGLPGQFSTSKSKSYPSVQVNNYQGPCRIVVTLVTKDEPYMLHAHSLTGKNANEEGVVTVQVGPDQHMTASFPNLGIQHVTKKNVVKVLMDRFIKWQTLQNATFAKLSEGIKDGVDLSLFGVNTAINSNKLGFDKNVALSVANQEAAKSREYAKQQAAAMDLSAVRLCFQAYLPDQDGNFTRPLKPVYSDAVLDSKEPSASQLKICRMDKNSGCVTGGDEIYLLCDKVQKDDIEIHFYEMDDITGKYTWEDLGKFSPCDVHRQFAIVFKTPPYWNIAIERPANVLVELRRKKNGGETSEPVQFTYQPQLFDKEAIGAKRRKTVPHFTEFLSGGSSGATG
# Assay: protein-binding microarray (PBM); PBM: ~300 nM protein, 6 mM HEPES pH 7.8, 80 mM KCl, 0.5 mM EDTA, 0.5 mM EGTA, 6% glycerol, 35 ng/ul poly-dIdC, 1% milk, 1 h, room temperature; Ap Aiptasia and Nv Nematostella (sea anemones) / Co Capsaspora / Aq Amphimedon (sponge) / Dm Drosophila / Hu human; RHD is the Rel homology domain; high values mean tight binding
# Conditions: dsDNA, one strand shown
row,Sequence,binding signal
1,CCGATTAACATCAACACTCCCCCTGATGTTAATCGGGTCTTGATTCGCTTGACGCTGCTG,5.61 z-score
2,CCGATTAACATCAAGCCCCCCCCTGATGTTAATCGGGTCTTGATTCGCTTGACGCTGCTG,4.25 z-score
3,CCGATTAACATCATGGTACTTGTTGATGTTAATCGGGTCTTGATTCGCTTGACGCTGCTG,1.85 z-score
4,CCGATTAACATCAGAAATACCCATGATGTTAATCGGGTCTTGATTCGCTTGACGCTGCTG,4.71 z-score
5,CCGATTAACATCAGGGACTTTAATGATGTTAATCGGGTCTTGATTCGCTTGACGCTGCTG,6.21 z-score
6,CCGATTAACATCAAGGGGGGGAGTGATGTTAATCGGGTCTTGATTCGCTTGACGCTGCTG,4.08 z-score
7,CCGATTAACATCAAGAGTCCCCCTGATGTTAATCGGGTCTTGATTCGCTTGACGCTGCTG,5.78 z-score
8,CCGATTAACATCAAGAAAATCCCTGATGTTAATCGGGTCTTGATTCGCTTGACGCTGCTG,4.75 z-score
9,CCGATTAACATCACAGCAGTACCTGATGTTAATCGGGTCTTGATTCGCTTGACGCTGCTG,3.01 z-score
10,CCGATTAACATCAGGGTAATTTATGATGTTAATCGGGTCTTGATTCGCTTGACGCTGCTG,6 z-score
11,CCGATTAACATCACTAAACCCCCTGATGTTAATCGGGTCTTGATTCGCTTGACGCTGCTG,6.49 z-score
12,CCGATTAACATCAGGGGGTGGAATGATGTTAATCGGGTCTTGATTCGCTTGACGCTGCTG,4.75 z-score
13,CCGATTAACATCAGGGGCTTCCATGATGTTAATCGGGTCTTGATTCGCTTGACGCTGCTG,3.55 z-score
14,CCGATTAACATCAAAGCACCCCCTGATGTTAATCGGGTCTTGATTCGCTTGACGCTGCTG,4.9 z-score
15,CCGATTAACATCAGAGTATCCCCTGATGTTAATCGGGTCTTGATTCGCTTGACGCTGCTG,5.44 z-score
16,CCGATTAACATCAAAAATTCACCTGATGTTAATCGGGTCTTGATTCGCTTGACGCTGCTG,3.83 z-score
17,CCGATTAACATCACATATCCCCCTGATGTTAATCGGGTCTTGATTCGCTTGACGCTGCTG,6.2 z-score
18,CCGATTAACATCAAACATCCCCCTGATGTTAATCGGGTCTTGATTCGCTTGACGCTGCTG,6.41 z-score
19,CCGATTAACATCACTTTGGGAAATGATGTTAATCGGGTCTTGATTCGCTTGACGCTGCTG,1.89 z-score

row,Sequence,binding signal
1,CCGATTAACATCACCTCCCCCCCTGATGTTAATCGGGTCTTGATTCGCTTGACGCTGCTG,4.34 z-score
2,CCGATTAACATCAAACCACCCCCTGATGTTAATCGGGTCTTGATTCGCTTGACGCTGCTG,3.66 z-score
3,CCGATTAACATCAGGGACGCCCCTGATGTTAATCGGGTCTTGATTCGCTTGACGCTGCTG,3.51 z-score
4,CCGATTAACATCAGGGAAACTTATGATGTTAATCGGGTCTTGATTCGCTTGACGCTGCTG,6.07 z-score
5,CCGATTAACATCAGGGGTTTTACTGATGTTAATCGGGTCTTGATTCGCTTGACGCTGCTG,4.36 z-score
6,CCGATTAACATCATCAGGGGGGATGATGTTAATCGGGTCTTGATTCGCTTGACGCTGCTG,3.78 z-score
7,CCGATTAACATCAGGGGATATACTGATGTTAATCGGGTCTTGATTCGCTTGACGCTGCTG,5.69 z-score
8,CCGATTAACATCAAAAGGAAATTTGATGTTAATCGGGTCTTGATTCGCTTGACGCTGCTG,1.08 z-score
9,CCGATTAACATCAGACATGGGAATGATGTTAATCGGGTCTTGATTCGCTTGACGCTGCTG,1.34 z-score
10,CCGATTAACATCAGTTGTCCCGCTGATGTTAATCGGGTCTTGATTCGCTTGACGCTGCTG,1.42 z-score
11,CCGATTAACATCAGAAGACCCCCTGATGTTAATCGGGTCTTGATTCGCTTGACGCTGCTG,3.72 z-score
12,CCGATTAACATCAAGGGGGGAGATGATGTTAATCGGGTCTTGATTCGCTTGACGCTGCTG,4.86 z-score
13,CCGATTAACATCAGACCCCCCCCTGATGTTAATCGGGTCTTGATTCGCTTGACGCTGCTG,3.56 z-score
14,CCGATTAACATCACTCCCCCCCCTGATGTTAATCGGGTCTTGATTCGCTTGACGCTGCTG,4.8 z-score
15,CCGATTAACATCATACCCCCCCATGATGTTAATCGGGTCTTGATTCGCTTGACGCTGCTG,3.11 z-score
16,CCGATTAACATCAACAACCCCCCTGATGTTAATCGGGTCTTGATTCGCTTGACGCTGCTG,5.06 z-score
17,CCGATTAACATCACAGCCCCCCCTGATGTTAATCGGGTCTTGATTCGCTTGACGCTGCTG,3.62 z-score
18,CCGATTAACATCAGGCGTTCCCCTGATGTTAATCGGGTCTTGATTCGCTTGACGCTGCTG,5.77 z-score

# Source: publication PMC5700166
